In the library only some 11% were active in any assay of this set; here they are far more common.
Tau fibril FP – tau fibrillization inhibition (FP). P10636. K18 P301L tau heparin fibrillization, Alexa594 FP, 6 h. Potency, µM (top dose mostly 57.7 µM), most hits filed as inhibitors. actives 0.39% (n = 280,000); note: nearly all actives have a fitted effect of over 55% in size
Target sequence (P10636 561-689 P618L limits assumed): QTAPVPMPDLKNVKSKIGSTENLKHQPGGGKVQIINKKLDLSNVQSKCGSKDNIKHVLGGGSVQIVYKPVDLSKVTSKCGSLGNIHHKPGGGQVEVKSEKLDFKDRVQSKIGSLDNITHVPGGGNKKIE
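Heparin (20 uM) drove fibril formation of recombinant tau K18 P301L, 15 uM unlabeled with 0.24 uM Alexa 594 label, for 6 hr at 37 C in 100 mM sodium acetate pH 7. Fluorescence polarization (555/632 nm) read 1 hr after 30 uM ThT.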
Tau fibril ThT – blocks human tau fibril formation measured by thioflavin T | AID 1460 | recombinant tau K18 P301L, heparin-induced fibrillization, ThT fluorescence | P10636 | actives 2.1% (n = 270,000) | Potency, µM (series often up to 57.4 µM), most hits filed as inhibitors; note: nearly all actives have a fitted effect of over 55% in size
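ThT emission at 510 nm, taken 1 hr after adding 30 uM dye, quantifies aggregates formed when 20 uM heparin acts on human tau K18 P301L for 6 hr at 37 C.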
Sfp inh – Sfp phosphopantetheinyl transferase inhibition; Q9F4F7; Biochemical Sfp PPTase activity, qHTS; Potency, µM, actives largely listed as inhibitors; actives 3.5% (n = 310,000);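 note: the enzyme is Sfp with the accession as filed and its product quenches rhodamine fluorescence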
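Step 1, compound plus 15 nM Sfp-PPTase, 15 min, room temperature. Step 2, add rhodamine-CoA (5 uM) and BHQ-2-YbbR (12.5 uM). Step 3, read 525/598 nm fluorescence at 0 and 30 min.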
Coupling enz – inhibits coupling enzyme system, counter-screen for aldolase hits; coupling enzyme system counterscreen, AmpLite Red fluorescence; activity change, negative = inhibition, % at 58.2 µM, hits read low; actives 0.67% (n = 290,000); in the data active = activity change below about -30%
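Coupling enzymes only (glyceraldehyde-3-phosphate) + compound, at 57.5 uM final, 10 min RT; add substrate/coupling/AmpLite Red mix, 20 min RT; fluorescence ex 525/em 598 nm. Actives flag coupling-system interference.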
Tau fluor counter – counter-screen for tau fibril formation inhibitors | Potency, µM (highest dose often 57.7 µM) | tau K18 P301L (four-repeat tau fragment) Alexa594 fluorescence, heparin fibrillization | actives 0.93% (n = 280,000); note: nearly all actives have a fitted effect of over 55% in size
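Human K18 P301L tau (15 uM unlabeled plus 0.24 uM Alexa 594-labeled, final) in 100 mM sodium acetate pH 7 was mixed with compound and 20 uM heparin and incubated 6 hr at 37 C.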
G9a block – blocks human histone lysine methyltransferase G9a; Q96KQ7; G9a H3K9 monomethylation, AlphaScreen, 2 h; Potency, µM (top dose mostly 102 µM), usual class: inhibitors; actives 8.8% (n = 350,000); note: nearly all actives have a fitted effect of over 75% in size
Target sequence (Q96KQ7 913-1193 limits assumed): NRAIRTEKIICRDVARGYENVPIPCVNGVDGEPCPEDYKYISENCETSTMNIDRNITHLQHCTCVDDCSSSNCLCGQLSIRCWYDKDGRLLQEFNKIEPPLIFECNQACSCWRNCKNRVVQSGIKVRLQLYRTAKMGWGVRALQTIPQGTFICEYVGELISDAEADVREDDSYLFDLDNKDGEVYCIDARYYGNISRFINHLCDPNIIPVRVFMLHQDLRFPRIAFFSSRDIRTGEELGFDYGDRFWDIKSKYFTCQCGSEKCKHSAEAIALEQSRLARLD
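Methyltransferase reactions run at room temperature for 2 h (20 nM enzyme, 500 nM biotin-H3K9 peptide, 20 uM SAM) after a 15 min compound preincubation; product detected by AlphaScreen beads and anti-H3K9me1 antibody.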
Large screens that a line does not name were inactive; ! = not active in a repeat; [ ] = another dose, or the depositor's remark. Unless noted, calls come from the whole dose curve; as a rule, active = well fitted curve in the direction sought with a large enough effect; inconclusive = small, poorly fitted or top-dose-only effect, or another doubt; inactive = no such curve, though single readings can be large; an effect the other way counts as inactive or inconclusive.

COc1cccc(OCc2cc(/C=N/Nc3ccc(C(=O)O)cc3)ccc2OC)c1	Tau fibril ThT inconclusive, Tau fluor counter 11µM[quencher], G9a block inconclusive
CS(=O)(=O)Nc1cccc(-c2nc(-n3ccnc3)c3ccccc3n2)c1	none (no result: Tau fibril FP, Tau fibril ThT, Tau fluor counter)
CNS(=O)(=O)c1cn(CC(=O)N2CCN(c3cccc(C)c3C)CC2)cc1S(=O)(=O)NC	none (no result: Sfp inh, Coupling enz)
Cc1ccc([N+](=O)[O-])cc1-c1[nH]c(-c2ccc(O)c(O)c2)nc1-c1ccccc1	Tau fibril ThT inconclusive, Tau fluor counter 12.6µM[quencher], G9a block inconclusive
CC(=O)N/C(=C\c1ccccc1)C(=O)OC(C)C(=O)c1ccccc1 (centres undefined)	none (no result: Tau fibril FP, Tau fibril ThT, Sfp inh, Coupling enz, Tau fluor counter)
CC(Oc1ccccc1)C(=O)Nc1nnc(S(=O)(=O)N2CCCCCC2)s1 (centres undefined)	Tau fibril ThT inconclusive, G9a block 2.8µM!
COc1ccc(C2/C=C\CN(S(=O)(=O)CC34CCC(CC3=O)C4(C)C)CC(=O)N2Cc2ccc(F)cc2)cc1 (centres undefined)	none (no result: Tau fibril FP, Tau fibril ThT, Tau fluor counter, G9a block)
O=C(O)CN1CCN(c2ncc(C(F)(F)F)cc2Cl)CC1	G9a block 50µM
CCCCNC(=O)c1nn(C)c2c1CSc1ccccc1-2	G9a block 16µM (no result: Sfp inh, Coupling enz)
[O-]/[N+](=C/c1ccc(F)cc1)c1ccc(Cl)cc1	Tau fibril FP inconclusive, Tau fibril ThT 32µM, Sfp inh 40µM, G9a block 11µM
Cc1cc2c(Nc3ccccc3)ncnc2s1	G9a block inconclusive
CC1CCN(CCCNC(=O)c2ccc(Cn3c(=S)[nH]c4ccc(Br)cc4c3=O)cc2)CC1	Tau fibril ThT inconclusive, Tau fluor counter inconclusive, G9a block 18µM
O=C(Nc1nc(-c2cccs2)cs1)c1cccc(S(=O)(=O)N2CCCCC2)c1	G9a block 13µM
CCc1nnc(NC(=O)c2cccc(OC)c2)s1	none
CCC(Sc1ncnc2sc3c(c12)CCCC3)C(=O)OC(C)C (centres undefined)	none (no result: Sfp inh, Coupling enz)
COCCCNC(=O)c1c(N)n(-c2ccc3c(c2)OCO3)c2nc3ccccc3nc12	Coupling enz -47.1
COc1ccc(N/C=C/C(=O)c2ccccc2)cc1	none (no result: Tau fibril FP, Tau fibril ThT, Tau fluor counter)
C=CCO/N=C/C1C(=O)CC(C)(C)CC1=O	Sfp inh inconclusive, G9a block 35µM
CC1(OC(=O)c2ccc(Cl)nc2)C(=O)C=C2C=C(c3ccsc3)OC=C2C1=O (centres undefined)	Tau fibril ThT inconclusive (no result: G9a block)
COc1ccc(CN(Cc2ccc(C(=O)O)cc2)C(=S)Nc2ccccc2Cl)cc1OC	Sfp inh inconclusive
COc1cccc(OC)c1C(=O)Nc1ccc(N2CCN(S(C)(=O)=O)CC2)cc1	G9a block inconclusive
COC(=O)c1ccc(NC(=S)Nc2ccc(O)cc2)cc1	Sfp inh inconclusive, G9a block 50µM
CC(C)NC(=O)c1nn2c(C(F)(F)F)cc(-c3ccco3)nc2c1Cl	none
CCOc1ccc2c(c1)C(NC(C)=O)C(=O)N2CCN1CCOCC1 (centres undefined)	Sfp inh inconclusive, G9a block 16µM (no result: Tau fibril FP, Tau fibril ThT, Tau fluor counter)
C(=N\Nc1nc2ccccc2[nH]1)/c1ccccc1	Tau fibril ThT inconclusive
CCOc1ccc(C2c3c(oc4ccccc4c3=O)C(=O)N2CCCN2CCOCC2)cc1OCC (centres undefined)	Tau fibril ThT inconclusive, Sfp inh inconclusive, G9a block inconclusive
Cc1ccc(OCC(=O)N2CCN(C(=O)c3ccc([N+](=O)[O-])cc3)CC2)cc1	Sfp inh inconclusive, G9a block 50µM
Cn1cnnc1SCC(=O)N1CCN(C(=O)c2ccco2)CC1	G9a block 35.5µM
O=C(c1ccc(C(F)(F)F)cc1)N1CCN(c2ccc(N3CCOCC3)nn2)CC1	none (no result: Tau fibril FP, Tau fibril ThT, Sfp inh, Coupling enz, Tau fluor counter)
CCn1c(SCC(=O)c2ccccc2)nnc1-c1cnccn1	none
COc1ccccc1CNC(=O)N/C=C/c1ccc(Cl)cc1	G9a block 31.6µM
COc1ccc(C(c2c(O)ccc3ccccc23)N2CCOCC2)c(OC)c1 (centres undefined)	Tau fibril ThT 11µM, G9a block 32µM
Cc1ccccc1N=CC1=C(O)c2ccccc2C1=O	Tau fibril ThT inconclusive, G9a block 45µM
CCN(CC)C(=O)C1CCCN(C/C=C/c2ccccc2[N+](=O)[O-])C1 (centres undefined)	G9a block 35µM (no result: Tau fibril FP, Tau fibril ThT, Tau fluor counter)
COCCCNC(=O)/C=C1\Sc2ccccc2N(Cc2ccccc2F)C1=O	none
O=C(NCc1nc2cccnc2n1Cc1ccc(F)cc1)c1ccccc1C(F)(F)F	none (no result: Sfp inh, Coupling enz)
CCC(C)(C)n1nnnc1C(C(C)C)N1CCN(C(=O)c2ccco2)CC1 (centres undefined)	none (no result: Tau fibril FP, Tau fibril ThT, Tau fluor counter)
COc1ccc(OCC(=O)NNC(=O)c2cc3ccccc3o2)cc1	none
O=C(NNC(=S)Nc1ccccc1)c1ccccc1[N+](=O)[O-]	G9a block 32µM
CCn1c(=O)c([N+](=O)[O-])c(NCC(O)c2ccccc2)c2ccccc21 (centres undefined)	Tau fibril ThT inconclusive
O=C(O)CCCC(=O)Nc1ccccc1C(=O)N1CCOCC1	none
O=C(CSc1nnc2scc(-c3ccc(Cl)cc3)n12)NCc1ccco1	none
COC(=O)c1ccccc1NC(=O)CSc1nnnn1C1CCCCC1	none
CN(Cc1ccccc1)C(=S)NC(=O)c1ccc(-c2ccccc2)cc1	none
CCOC(=O)C1CCN(S(=O)(=O)CCNC(=O)c2cccc(OC)c2)CC1	G9a block 18µM (no result: Tau fibril FP, Tau fibril ThT, Sfp inh, Coupling enz, Tau fluor counter)
Cn1c(SCC(=O)c2ccccc2)nnc1C1CC1	Sfp inh 56µM, G9a block 40µM
CCN(CCCNC(=O)c1cc2cc3ccc(C)cc3nc2s1)c1ccccc1	Tau fibril FP inconclusive, Tau fibril ThT inconclusive, Tau fluor counter inconclusive (no result: Sfp inh, Coupling enz)
c1ccc(CSc2ccc(-c3cccs3)nn2)cc1	none
CC(C)Cn1[nH]c2c3c(ccc2c1=O)C(=O)c1ccccc1C3=O	Tau fibril ThT 14µM, Coupling enz -30, Tau fluor counter inconclusive, G9a block inconclusive
CCCNc1[nH]c(=O)n(C)c(=O)c1N=O	G9a block 40µM
O=C(CSc1nnc(C2CC2)n1Cc1ccccc1)c1ccc(S(=O)(=O)N2CCOCC2)cc1	Tau fibril ThT inconclusive, Sfp inh 13µM, G9a block 3.2µM
Cc1ccc2occ(CC(=O)N(Cc3ccccc3Cl)C3CCS(=O)(=O)C3)c2c1 (centres undefined)	none (no result: Sfp inh, Coupling enz)
